Results with a measured potency or affinity are listed apart. A number with no mark means an inactive call.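 The calls were made as follows: active = falling luciferase signal whose fitted half-maximal concentration is at most twice the top tested dose; inconclusive = flat inhibition between 30 and 70% or a poor curve fit; inactive = the rest.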
Assay: off-target signal loss in HeLa-CEM21 co-culture – HeLa F-luc CTL cells, cherry-picked, counter-screen for HIV-1 Env fusion inhibitor project, dose response (AID 652040);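 also: 0% = median of neutral control wells and -100% = doxycycline 40 µg/mL wells; more negative values mean stronger loss of luciferase signal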
Settings: HeLa-F-luc CTL cells with CEM21, firefly luciferase counterscreen; series mostly up to 35 µM; activity change, negative = inhibition: at the top concentration
In the case of Cc1oc(-c2ccccc2F)nc1CN1CCC(C(=O)NCCC2=CCCCC2)CC1, the “activity change, negative = inhibition” value is reported as -1.68%.
For Cn1c(=O)c2c(nc(NCCc3ccccc3)n2Cc2ccccc2)n(C)c1=O, the “activity change, negative = inhibition” value was 23.5%.
In the case of COc1ccc2c(C)nc(Nc3nc(C)c(C)c(=O)[nH]3)nc2c1, the “activity change, negative = inhibition” value is reported as 156% [at 16 µM].
For CCN(CCn1cccn1)C(=O)CC1C(=O)NCCN1CCc1ccccc1 (stereo not given), the “activity change, negative = inhibition” value was 29.3%.
With Cc1cccc(C)c1NC(=O)N1CCN(c2nc3ccccc3s2)CC1 the “activity change, negative = inhibition” value was -17.5%.
For CCOc1ccccc1C(=O)NCC(=O)NNC(=O)CN(C)S(=O)(=O)c1ccc(Cl)cc1, the “activity change, negative = inhibition” value was -20%.
For O=C(CNC(=O)c1cccc(-n2cccc2)c1)Nc1ccccc1Br, the “activity change, negative = inhibition” value was 14.5%.
With CCC12CN(S(=O)(=O)c3ccc(C)cc3)CC(CC)(CN(S(=O)(=O)c3ccc(C)cc3)C1)C2=O the “activity change, negative = inhibition” value was 0.57%.
In the case of CCCc1cc(C(=O)NCc2ccc(OC)cc2)no1, the “activity change, negative = inhibition” value is reported as 15.4%.
With O=C(N/N=C/c1ccc(-n2ccnc2)cc1)c1cccs1 the “activity change, negative = inhibition” value was 27.7%.
With CC(CCc1ccco1)NC(=O)CCc1nnc2ccc(NCc3ccccc3Cl)nn12 (stereo not given) the “activity change, negative = inhibition” value was 55.1%.
With O=C(NCCCc1nc2ccccc2[nH]1)c1ccco1 the “activity change, negative = inhibition” value was 22%.
In the case of CCC(=O)N(C)C(c1ccccc1Cl)c1nnnn1-c1c(C)cccc1C (stereo not given), the “activity change, negative = inhibition” value is reported as 0.685%.
With COC(=O)[C@H](Cc1ccccc1)NC(=O)Cn1cnc(C(=O)Nc2ccc(C)c(C)c2)n1 the “activity change, negative = inhibition” value was 21.9%.
For COc1ccc(S(=O)(=O)NNC(=O)C2Cc3c(ccc4ccccc34)O2)cc1 (stereo not given), the “activity change, negative = inhibition” value was -2.1%.
For O=C(COC(=O)c1cc(S(=O)(=O)N2CCOCC2)ccc1O)NCc1ccc2c(c1)OCO2, the “activity change, negative = inhibition” value was 6.65%.
In the case of CC1CCC(C(C)C)C(OC(=O)Cn2c(-c3ccc(Cl)cc3)[n+](C)c3ccccc32)C1 (stereo not given), the activity change, negative = inhibition is reported as 55.5% [at 8 µM].
In the case of COc1ccc(S(=O)(=O)N2CCCCC2)cc1NC(=O)CCCOc1ccc(C)cc1, the “activity change, negative = inhibition” value is reported as 4.9%.
With COc1ccc(NC(=O)CN2CCC(C(N)=O)(N3CCCCC3)CC2)cc1 the “activity change, negative = inhibition” value was -14.4%.
For CCOC(=O)C1CCN(C(=O)c2ccc3c(c2)C(=O)N(c2ccccc2C)C3=O)CC1, the “activity change, negative = inhibition” value was 3.39%.
In the case of C[C@@H]1CN([C@H](C)CO)C(=O)c2cccc(NC(=O)c3ccncc3)c2O[C@@H]1CN(C)Cc1ccc(C(=O)O)cc1, the “activity change, negative = inhibition” value is reported as 5.66%.
With O=C1COc2ccc(-c3csc(=Nc4ccc(OC(F)F)cc4)n3CC3CCCO3)cc2N1 (stereo not given) the “activity change, negative = inhibition” value was 6.16%.
In the case of c1csc(-c2csc3ncnc(NCCCN4CCOCC4)c23)c1, the “activity change, negative = inhibition” value is reported as -9.92%.
With C=CC[n+]1c(-c2ccc(C)cc2)csc1NNC(=O)Nc1ccccc1 the “activity change, negative = inhibition” value was -1.26% [at 16 µM].
In the case of COc1ccc(Nc2ncc(C(=O)N3CCN(c4ccc(F)cc4)CC3)c3ccccc23)cc1, the “activity change, negative = inhibition” value is reported as -2.35%.
With Cc1onc(-c2ccccc2)c1C(=O)Nc1ccc(Br)cc1Cl the “activity change, negative = inhibition” value was -7.96%.
With CCOC(=O)CN1CCCc2nc(C)c(C)cc21 the “activity change, negative = inhibition” value was 22.2%.
With Nc1nonc1C(=O)NCCNCc1cc(Br)ccc1OCc1ccccc1F the “activity change, negative = inhibition” value was 101%.
Molecule COc1ccccc1N1CCN(Cc2ccc(O)c3ncccc23)CC1 has an activity change, negative = inhibition of 166% [at 8 µM].
With Cc1ccc(-n2nnnc2-c2cnn(-c3ccc(F)cc3)c2C(F)(F)F)cc1 the “activity change, negative = inhibition” value was 12.4%.
For Nc1c(S(=O)(=O)c2ccccc2)cnc2c(-c3ccc(F)cc3)cnn12, the “activity change, negative = inhibition” value was -1.17%.
In the case of N#Cc1ccc(CN2CCN(C(=O)CNC(=O)Cc3cccc4ccccc34)CC2)cc1, the “activity change, negative = inhibition” value is reported as 18.8%.
With Cc1nc2ccccc2c2oc(C(=O)NCc3ccc4c(c3)OCO4)cc12 the “activity change, negative = inhibition” value was 36%.
With CCCCS(=O)(=O)N1CCN(C(=O)C(=O)c2cccc(C(F)(F)F)c2)CC1 the “activity change, negative = inhibition” value was -8.5%.
In the case of Nc1ccn([C@@H]2O[C@H](C(=O)NCc3ccc4c(c3)OCO4)[C@@H](O)[C@H]2O)c(=O)n1, the “activity change, negative = inhibition” value is reported as 25.8%.
With Cc1sc2ncnc(N3CCN(S(=O)(=O)c4ccc(Br)cc4)CC3)c2c1C the “activity change, negative = inhibition” value was -1.58%.
With COc1ccccc1S(=O)(=O)n1cc(Cc2ccccc2)c(N)n1 the “activity change, negative = inhibition” value was 0.656%.
For COCC(C)n1c(-c2ccc3c(c2)NC(=O)CO3)csc1=Nc1ccc(OC(F)F)cc1 (stereo not given), the “activity change, negative = inhibition” value was 3.74%.
For COc1ccc(/C=C/c2nc(S(=O)(=O)c3ccccc3)c(NCCCN(C)C)o2)cc1OC, the “activity change, negative = inhibition” value was 15.6% [at 16 µM].
In the case of c1ccc(CSc2nnc([C@@H]3CCCN3)o2)cc1, the “activity change, negative = inhibition” value is reported as 9.53%.

— PubChem BioAssay AID652040 (Broad Institute, 2013)
